Results from PubChem BioAssay (Tox21).
Several values for one entry are separate records, joined by “and”; a condition that tells them apart may be missing. Equal entries are not always repeated. Results filed as inconclusive are left out. Entries that show only a call come without a potency. Activity calls are given as the source filed them. The call rests on the fitted dose curve; in most records, active means well fitted activation curve with a large enough effect in the signal ratio in the repeat runs (not every such curve was filed as active); inconclusive means weak or mixed curves; inactive means flat fitted curve, though single readings scatter; the % refers to the signal ratio.

Assay: qHTS assay to identify small molecule agonists of H2AX (AID 1224845)
Conditions: CHO-K1 phospho-H2AX Ser139 HTRF, 3 h; series mostly up to 154 µM
Source text: National Center for Advancing Translational Sciences [NCATS]
NIH Chemical Genomics Center [NCGC]
U.S. Environmental Protection Agency [EPA]
National Institutes of Environmental Health Sciences [NIEHS]
National Toxicology Program [NTP]
U.S. Food and Drug Administration [FDA]
HTRF phospho-H2AX (Ser139) assay (Cisbio Bioassays, US) enables the quantitative detection of the histone variant H2AX when phosphorylated on serine 139. When double-stranded DNA breaks, either by ionizing radiation or endogenous physiological processes, H2AX becomes phosphorylated at Ser139. This phospho-Ser139 serves as a sensitive biomarker for the detection of such breaks, localizing the site of DNA repair. So, HTRF phospho-H2AX Ser139 is a pertinent assay to study genome stability, the cell cycle, DNA repair, and it serves as a biomarker for cancer, and to understand aging. Wild type CHO-K1 cells were used to identify the inducers of Phospho-H2AX Ser 139 from the Tox21 10K compound collections.
Tox21 Assay Protocol Summary:
The CHO-K1 cells suspended in culture medium containing 10% FBS were dispensed at 1000 cells/ 3 ul/well in 1536-well white wall/solid bottom plates (Greiner Bio-One North America, NC) using a Multidrop Combi (Thermo Fisher Scientific Inc., Waltham, MA). After the assay plates were incubated at 37C overnight, 23 nl of compounds at 15 concentrations (from 5-48 columns) or positive control (from 1 to 4 columns) were transferred to the assay plates using a Pintool station (Wako, San Diego, CA) into each well resulting in a final DMSO concentration of 0.76%. After 3hr incubation at 37C, 1 uL/well Supplemented Lysis buffer (diluted 100 fold blocking reagent in lysis buffer) (HTRF Phospho-H2A.X (S139) Assay kit from Cisbio US Inc., Bedford, MA) was added using a Flying Reagent Dispenser (FRD) (Aurora Discovery, CA). After 10sec spin at 1000 rpm in a plate centrifuge, the assay plates were incubated at room temperature for 30 min. Then followed by the addition of 1 uL/well detection buffer (containing a mixture of two antibodies, one labeled with cryptate, Anti pH2AX (S139)-K and another labeled with d2, Anti H2AX-d2) using FRD. After incubation at room temperature for 24 hr, the time resolved fluorescence at excitation 320 nm and emissions at 665 nm and 620 nm was measured using an Envision plate reader (PerkinElmer, Waltham, MA).
Potency means the concentration at half of the fitted maximal effect.

Row | SMILES | Potency
1 | O=C(NC(=O)c1c(F)cccc1F)Nc1cc(Cl)c(OC(F)(F)C(F)F)c(Cl)c1 | inactive
2 | CCC[CH2][Sn]([CH2]CCC)([CH2]CCC)[O]C(=O)c1ccccc1 | 0.505 µM (active)
3 | Cc1ccc(OP(=O)(Oc2ccccc2)Oc2ccccc2)cc1 | inactive
4 | C=CC(=O)N(C)C | inactive
5 | CCCCCCCCCCCCBr | inactive
6 | CN(CCCC(O)c1cccnc1)N=O (stereo not given) | inactive
7 | COC[C@H](C)N(C(=O)CCl)c1c(C)csc1C | inactive
8 | CCOCCOC(C)=O | inactive
9 | O=C(Cl)c1ccc(Cl)cc1 | inactive
10 | BrCBr | inactive
11 | C[C@]12CC[C@H](O)C[C@H]1CC[C@@H]1[C@@H]2C[C@@H](O)[C@]2(C)[C@@H](C3=CC(=O)OC3)CC[C@]12O | inactive
12 | C[C@@H]1CC[C@@]2(OC1)O[C@H]1[C@@H](O)[C@H]3[C@@H]4CC[C@H]5C[C@@H](O[C@@H]6O[C@H](CO)[C@H](O[C@@H]7O[C@H](CO)[C@@H](O)[C@H](O[C@@H]8OC[C@@H](O)[C@H](O)[C@H]8O)[C@H]7O[C@@H]7O[C@H](CO)[C@@H](O)[C@H](O[C@@H]8O[C@H](CO)[C@@H](O)[C@H](O)[C@H]8O)[C@H]7O)[C@H](O)[C@H]6O)[C@H](O)C[C@]5(C)[C@H]4CC[C@]3(C)[C@H]1[C@@H]2C | inactive
13 | CCCN(CCC)c1c([N+](=O)[O-])cc(S(N)(=O)=O)cc1[N+](=O)[O-] | 101 µM (active)
14 | Oc1cccc(-c2ccccc2)c1 | inactive
15 | COCC(=O)N(c1c(C)cccc1C)[C@H](C)C(=O)OC | inactive
16 | N#C/C=C/c1ccccc1 | inactive
17 | Oc1ccc(C(=C(Cl)Cl)c2ccc(O)cc2)cc1 | inactive
18 | O=C(O)C1C2CCC(O2)C1C(=O)O (stereo not given) | 102 µM (active)
19 | CC(O)C#N (stereo not given) | inactive
20 | N#CC(Cl)Cl | inactive

Row | SMILES | Potency
21 | N#Cc1ccccc1N | inactive
22 | CC1(C)C(/C=C(\Cl)C(F)(F)F)C1C(=O)OC(C#N)c1cccc(Oc2ccccc2)c1 (stereo not given) | inactive
23 | CC(=O)Nc1ccc2c(c1)Cc1ccccc1-2 | inactive
24 | CCc1cc(C)cc(CC)c1-c1c(OC(=O)C(C)(C)C)n2n(c1=O)CCOCC2 | inactive
25 | CCSC(C)CC1CC(=O)C(/C(CC)=N/OC/C=C/Cl)=C(O)C1 (stereo not given) | inactive
26 | CC(=O)c1ccc(-c2ccccc2)cc1 | inactive
27 | Cc1cc(C(C)(C)c2cc(C)c(O)c(C)c2)cc(C)c1O | inactive
28 | CCCCCCCCCCCCCCCC[N+](C)(C)C | inactive
29 | CCCCN(CCCC)C(=S)[S-].CCCCN(CCCC)C(=S)[S-].[Zn+2] | inactive
30 | COc1ccc(/C(=C/C(=O)N2CCOCC2)c2ccc(Cl)cc2)cc1OC | inactive
31 | [Cd+2].[Cl-].[Cl-] | 50.9 µM (active) and 56.6 µM (active)
32 | c1ccc2c(c1)OCC(C1=NCCN1)O2 (stereo not given) | 49.2 µM (active)
33 | O=[N+]([O-])c1cc(C(F)(F)F)c(Cl)c([N+](=O)[O-])c1Cl | 31.8 µM (active)
34 | ClC1=C(Cl)[C@]2(Cl)[C@@H]3[C@@H](Cl)[C@@H](Cl)C[C@@H]3[C@@]1(Cl)C2(Cl)Cl | inactive
35 | O=[N+]([O-])c1ccc(Oc2ccc(C(F)(F)F)cc2[N+](=O)[O-])cc1 | inactive
36 | c1ccc2c(c1)[nH]c1cnccc12 | inactive
37 | Clc1ccc(C(c2ccc(Cl)cc2)C(Cl)(Cl)Cl)cc1 | 0.161 µM (active)
38 | Cn1[nH]nnc1=S | inactive
39 | N#CNC#N | inactive
40 | O=C(Nc1ccc2[nH]ccc2c1)c1cc2cc(F)ccc2n1Cc1cccc(F)c1 | inactive
